From PubChem BioAssay
KKLEB cytotox = CF airway cell cytotoxicity counter-screen | 360,000 tested, 0.36% active | activity change (cytotoxicity), % at 5 µM | KKLEB CF airway cells viability, ATPlite luminescence, overnight; stronger effect = lower value; cells stimulated with P. aeruginosa culture filtrate;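 active = corrected activity change at or below -50% at 5 µM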
Peg3 prom inh = inhibitors of Peg3 promoter. HeLa PEG-Prom luciferase reporter, luminescence, overnight. inhibition, % at 20 µM. 360,000 tested, 1.7% active. AID 588405;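 active = inhibition of at least 50% at 20 µM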
ABHD5 PLIN5 PPI = blocks binding of human ABHD5 to perilipin-5; Split G. princeps luciferase complementation, luminescence, 4 h; inhibition, % at 4 µM; 360,000 tested, 0.78% active; AID 602281;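 active = inhibition above the mean inhibition across every tested compound plus 3 SD, cut at about 22% in these data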
Target sequence (Q00G26 whole entry, looked up): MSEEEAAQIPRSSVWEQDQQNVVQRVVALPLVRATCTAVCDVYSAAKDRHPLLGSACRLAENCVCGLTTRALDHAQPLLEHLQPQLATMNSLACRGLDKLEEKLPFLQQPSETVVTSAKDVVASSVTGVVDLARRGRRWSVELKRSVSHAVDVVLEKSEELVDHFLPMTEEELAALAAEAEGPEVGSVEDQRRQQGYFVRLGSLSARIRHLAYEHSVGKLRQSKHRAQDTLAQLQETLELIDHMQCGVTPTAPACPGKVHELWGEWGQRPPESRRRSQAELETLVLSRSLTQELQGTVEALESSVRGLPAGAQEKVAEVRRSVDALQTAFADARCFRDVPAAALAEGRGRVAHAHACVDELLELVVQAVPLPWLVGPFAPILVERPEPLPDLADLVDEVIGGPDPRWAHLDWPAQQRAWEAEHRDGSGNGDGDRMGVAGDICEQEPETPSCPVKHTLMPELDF
Target sequence (Q8WTS1 whole entry, looked up): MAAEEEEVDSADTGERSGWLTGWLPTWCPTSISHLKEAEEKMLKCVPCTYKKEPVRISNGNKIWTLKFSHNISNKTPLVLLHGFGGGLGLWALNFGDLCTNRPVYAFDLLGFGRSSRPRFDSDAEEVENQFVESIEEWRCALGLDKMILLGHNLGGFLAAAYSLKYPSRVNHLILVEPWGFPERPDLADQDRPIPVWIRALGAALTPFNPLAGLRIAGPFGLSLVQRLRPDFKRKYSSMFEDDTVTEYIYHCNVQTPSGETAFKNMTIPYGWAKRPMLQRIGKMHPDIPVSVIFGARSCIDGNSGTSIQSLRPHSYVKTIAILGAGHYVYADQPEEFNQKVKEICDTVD
HIF-2a inh = inhibitors of HIF-2a. 786-0 RCC cells HIF-2a reporter, luciferase luminescence, overnight. inhibition, % at 18.8 µM. 360,000 tested, 0.72% active;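 active = inhibition of the luminescence signal of 40% or more relative to plate controls, in a single-dose primary screen at 18.75 µM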
TRPM1 prom inh = MITF TRPM1 promoter inhibition in SK-MEL-5 cells. SK-MEL-5 TRPM1 promoter luciferase, 24 h. inhibition, % at 12.5 µM. 330,000 tested, 0.83% active. AID 488899;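 active = mean inhibition across replicates of 60% or more, whatever share of single replicates reaches that level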
CF NFkB inh = cystic fibrosis NF-kB activation inhibition; KKLEB NF-kB-GFP reporter, PAF-induced, GFP fluorescence overnight; 360,000 tested, 0.86% active; AID 588850; inhibition, % at 5 µM;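 active = at least 50% inhibition at 5 µM, scaled per plate between neutral and stimulator controls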;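 note: PAF is a Pseudomonas aeruginosa culture filtrate used as stimulus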
CF NFkB inh conf = confirmation of cystic fibrosis induced NF-kB inhibitors; 1,300 tested, 64% active; inhibition, % at 5 µM; shares compounds with CF NFkB inh; KKLEB CF airway cells, PAF-induced NF-kB-GFP fluorescence, overnight; AID 602472; in the data active = inhibition above about 40%;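 note: stimulus PAF is a Pseudomonas aeruginosa filtrate and not platelet activating factor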
Each line names hits and unclear results; the compound was inactive in the other large screens (follow-up assays come after a bar, where shown); ! = not active in a repeat. An excerpt weighted towards active compounds, which were near 3.1% of everything screened.

Cc1c(Cl)cccc1NC(=O)CSc1nccn1C	none
O=C(CCC1COc2ccccc2O1)Nc1ccc(Cl)cn1 (stereo not given)	CF NFkB inh 60 | CF NFkB inh conf 48
O=C1OC(Nc2nc(-c3ccc(F)cc3)cs2)c2ccccc21 (stereo not given)	CF NFkB inh 52.8 | CF NFkB inh conf 70.8
COc1c(/C=N/Nc2ccc([N+](=O)[O-])cc2[N+](=O)[O-])c(C)nn1-c1ccccc1	CF NFkB inh 59.9 | CF NFkB inh conf 41.0
c1ccc2c(c1)OCC(CNc1ncnc3sccc13)O2 (stereo not given)	none
COc1ccc(COC(=O)C2=C(C)NC(=O)NC2c2ccc(F)cc2)cc1 (stereo not given)	CF NFkB inh 60.5 | CF NFkB inh conf 59.0
C=C1C(=O)OC2C=C(CO)CCC=C(CO)CC(OC(=O)C(C)C)C12 (stereo not given)	Peg3 prom inh 63.5, CF NFkB inh 87.3 | CF NFkB inh conf 45.0
CN(C)CCCN(C(=O)c1sc2ccccc2c1Cl)c1nc2c(F)cccc2s1	none
CCOc1ccccc1NC(=O)c1oc2ccccc2c1NC(=O)C1CC1	none
COC(=O)C1=C(C)N(Cc2ccccc2)C(=NCc2cc(OC)c(OC)c(OC)c2)N[C@H]1c1cccc(F)c1	none
CCc1ccc(/C=C2/SC(=S)N(CCC(=O)Nc3ccc(C(=O)O)cc3)C2=O)cc1	none
COc1ccc(NC(=O)Cc2nnc(SCC(=O)NC3=NCCS3)n2C)cc1	none
O=C1C(=O)N(CCS(=O)(=O)c2ccccc2)c2ccc(F)cc21	CF NFkB inh 65.6 | CF NFkB inh conf inactive
CCOC(=O)[C@]12CCC=C1N(Cc1ccc(Cl)cc1Cl)C(=O)[C@H](CC(=O)N1CCCC1)C2	none (no result: KKLEB cytotox, Peg3 prom inh, TRPM1 prom inh, CF NFkB inh)
CCOC(=O)N1CCN(CC(=O)Nc2ccc([N+](=O)[O-])cc2C(=O)Nc2ccccc2F)CC1	Peg3 prom inh 63.7, CF NFkB inh 66.9 | CF NFkB inh conf inactive
CCCCCOC(=O)c1[nH]c2c(c1C)C(=O)CC(c1ccco1)C2 (stereo not given)	CF NFkB inh 52 | CF NFkB inh conf 85
NS(=O)(=O)c1ccc(CCNC(=O)c2ccc(C#CC3(O)CCCCC3)cc2)cc1	Peg3 prom inh 87, CF NFkB inh 81 | CF NFkB inh conf 80
Cc1ccc(/C=N/NC(=O)c2n[nH]c3c2CCCC3)cc1	none (no result: TRPM1 prom inh)
O=C(/C=C/c1ccccc1[N+](=O)[O-])N1CCOCC1	CF NFkB inh 70 | CF NFkB inh conf inactive
CC(=O)N1c2ccccc2Oc2cc3ccccc3cc21	none
CN(C(=O)COC(=O)c1nc(Cl)c(Cl)c(Cl)c1Cl)C1CCS(=O)(=O)C1 (stereo not given)	Peg3 prom inh 107.1, TRPM1 prom inh 94.4, CF NFkB inh 78.9 | CF NFkB inh conf inactive
c1coc(-c2ccc3nncn3c2)c1	none (no result: TRPM1 prom inh)
CCNC(=O)C1(C)CCN(Cc2cccc(Oc3ccccc3)c2)C1 (stereo not given)	none (no result: TRPM1 prom inh)
CC(=O)c1ccc(OCC(=O)N2CCCC2c2ccc3c(c2)OCCCO3)cc1 (stereo not given)	none
COCc1cc(=O)[nH]c(SCCS(=O)(=O)c2ccc(Cl)cc2Cl)n1	CF NFkB inh 100 | CF NFkB inh conf inactive
C/C(=N\Nc1cc(N2CCOCC2)ncn1)c1cccc([N+](=O)[O-])c1	Peg3 prom inh 102, CF NFkB inh 56 | CF NFkB inh conf 64
O=C1NC2(CCC3(CC2)OCCO3)NN1c1ccc(Cl)cc1	none
Cc1ccc(-c2cccc(C(=O)NCc3ccccc3)n2)c2ccccc12	CF NFkB inh 52.7 | CF NFkB inh conf inactive
CCOC(=O)c1cc2c(ccc3nc(C)c(C)c32)[nH]c1C	none
CCOc1ccc(OCC)c(NC(=O)c2nnn(CC(=O)Nc3cc(C)cc(C)c3)c2N)c1	CF NFkB inh 50 | CF NFkB inh conf inactive
CCc1nc2sccc2c(=O)n1N	none
CCOc1cccc(-c2nnc3sc(C4CCCCC4)nn23)c1	CF NFkB inh 66 | CF NFkB inh conf 85
COc1ccc(CCNC(=O)c2c(O)c3c([nH]c2=O)CCCC3)cc1	CF NFkB inh 51.2 | CF NFkB inh conf inactive
COc1cc(Br)c(C(=O)c2nccc3cc(OC)c(OC)cc23)cc1OC	CF NFkB inh 59.7 | CF NFkB inh conf inactive
CNC(=S)NNC(=O)c1cccn(Cc2cccc(C(F)(F)F)c2)c1=O	none
O=C(c1cccs1)N1CCCC1	none
Oc1ccc(Nc2ncnc3scc(-c4ccccc4)c23)cc1	CF NFkB inh 61.0 | CF NFkB inh conf 78.0
CCCCCCNC(=O)O[C@H]1Cn2c(=O)ccc(=O)n2[C@@H]2CN(S(=O)(=O)c3ccc(C)cc3)C[C@]12O	Peg3 prom inh 102.8, ABHD5 PLIN5 PPI 22.6, CF NFkB inh 61.6 (no result: TRPM1 prom inh) | CF NFkB inh conf inactive
c1cncc(CNc2ncnc3ccc(-c4ccc5c(c4)OCO5)cc23)c1	none | CF NFkB inh conf inactive
Cc1cccc(NC(=O)c2cc(-c3ccc(C)s3)nc3ccccc23)n1	CF NFkB inh 74.1 | CF NFkB inh conf 76.0
CCOC(=O)c1c(-c2ccc(C)cc2)csc1NC(=O)c1ccc(N2C(=O)CCC2=O)cc1	CF NFkB inh 57.7 | CF NFkB inh conf 55.4
COc1ccc(NC(=O)NNC(=O)COc2ccc3cc(Br)ccc3c2)c(OC)c1	CF NFkB inh 52.5 | CF NFkB inh conf inactive
Cc1ccsc1/C=N/NC(=O)c1nnn(-c2nonc2N)c1CSc1ccccc1	none
O=C(Nc1cccc2[nH]ncc12)c1ccc(F)cc1	CF NFkB inh 79.0 | CF NFkB inh conf 93.0
CC(NC(=O)CN(c1ccc(Cl)cc1)S(C)(=O)=O)c1ccccc1 (stereo not given)	none
Cc1ccc(CNC(=S)NC2CCC(C(C)(C)C)CC2)cc1 (stereo not given)	none
CC(c1ccccc1)N1C(=O)c2ccc(C(=O)Nc3ccc(Br)cc3C(=O)O)cc2C1=O (stereo not given)	CF NFkB inh 59.7 | CF NFkB inh conf 44.4
Cc1cc(NC(=O)c2ccccc2)nc2c1c(=O)oc1ccccc12	none
C=C1C[C@@]23CCC4[C@@](C)(CCC[C@@]4(C)C(=O)OC)C2CC[C@]1(OC(C)=O)C3 (stereo not given in full)	CF NFkB inh 50.7 | CF NFkB inh conf inactive
COc1ccc(-n2c(C)cc3cc(OC(C)=O)ccc32)cc1	CF NFkB inh 57.2 | CF NFkB inh conf 57.6
